# NOD2-RIPK2 inh – NOD2-RIPK2 binding disruptors in cells, primary screen, fluorescence, CHO cells, BLA complementation; Receptor-interacting serine/threonine-protein kinase 2 (Homo sapiens), O43353; CCF4 ratio; inhibition, % at 4.98 µM; 360,000 tested, 0.38% active; AID 624267, 2012; in the data active means inhibition above about 21%;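 further: 0% = vehicle only and 100% = reference blocker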
# Target sequence (O43353 whole entry, looked up): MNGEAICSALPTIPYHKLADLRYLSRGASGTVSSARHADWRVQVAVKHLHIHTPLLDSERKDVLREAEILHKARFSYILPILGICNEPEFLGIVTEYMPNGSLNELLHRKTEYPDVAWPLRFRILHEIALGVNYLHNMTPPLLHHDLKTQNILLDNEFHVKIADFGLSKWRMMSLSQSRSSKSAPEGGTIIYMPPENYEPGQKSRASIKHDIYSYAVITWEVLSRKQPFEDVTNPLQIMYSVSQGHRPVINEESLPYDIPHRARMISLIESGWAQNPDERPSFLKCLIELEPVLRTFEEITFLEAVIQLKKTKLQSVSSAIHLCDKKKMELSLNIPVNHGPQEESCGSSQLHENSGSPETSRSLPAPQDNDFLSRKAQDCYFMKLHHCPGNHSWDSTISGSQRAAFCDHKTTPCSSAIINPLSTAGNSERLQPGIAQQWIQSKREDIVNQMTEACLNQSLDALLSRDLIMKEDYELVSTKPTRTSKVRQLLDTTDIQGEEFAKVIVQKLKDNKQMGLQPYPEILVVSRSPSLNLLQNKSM
# TLR9-MyD88 inh – inhibitors of TLR9-MyD88 association in cells, primary screen, cell-based, CHO, BLA complementation, fluorescence. CCF4 FRET ratio. 340,000 tested, 0.21% active. inhibition, % at 4.98 µM. Toll-like receptor 9 (Homo sapiens) + Myeloid differentiation primary response protein …;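 active means inhibition above the mean over all tested compounds plus 3 SD, cut at about 21% in these data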;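 further: 0% = DMSO only wells and 100% = clavulanate BLA inhibitor control wells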
# Myeloid diff MLP – induction of myeloid progenitor differentiation, primary screen, cell-based, flow cytometry, MLPCN library. ER-HoxA9 myeloid progenitors, lysozyme-GFP differentiation. calls only at 10 µM. 360,000 tested, 1% active. AID 624256, 2012;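 active means normalized GFP-positive differentiation at or above the plate's own cutoff, the solvent-only control mean plus 3 SD; inconclusive means no clear call, values can overlap the other calls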;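 further: cells exposed to compound for four days before flow analysis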
# TLR4 MyD88 comp – inhibitors of TLR4-MyD88 association in cells, primary screen, cell-based, HeLa CL3-4, BLA complementation, FRET ratio. Toll-like receptor 4 (Homo sapiens) + Myeloid differentiation primary response protein …. HeLa CL3-4 TLR4/MyD88 BLA complementation. inhibition, % at 8.4 µM. 200,000 tested, 0.18% active. AID 861, 2007; in the data active means inhibition above about 25%;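 further: 0% = vehicle and 100% = reference inhibitor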
# Myeloid diff – inducers of myeloid progenitor differentiation, confirmation, cell-based, GFP/Mac1 flow cytometry, cherry pick 01; shares compounds with Myeloid diff MLP; ER-HoxA9 myeloid progenitors, GFP/Mac1 double-positive flow; calls only; 2,300 tested, 2% active;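 active means share of green or green-and-red cells above 9 and 9% in run 1 or 4 and 3% in run 2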
# GFP autofluor – counter-screen for myeloid differentiation promoters: compound fluorescence. 2,300 tested, 7.4% active. ER-HoxA9 myeloid progenitors, no estrogen, GFP autofluorescence flow cytometry; vehicle wells 0%, positive control 100%. shares compounds with Myeloid diff MLP. AID 651707. fluorescence response, % (concentration not given with the values);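 active means over 5% cells positive for green fluorescent reporter, or over 2% positive for both it and APC stain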;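 further: range taken on the double positive population between DMSO and positive control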
# * hit, by the source's call; i = inactive; u = inconclusive; x = not tested or not shown; + = active, no number. In the library only some 1.5% were active in any assay of this set; here they are far more common.
SMILES,NOD2-RIPK2 inh,TLR9-MyD88 inh,Myeloid diff MLP,TLR4 MyD88 comp,Myeloid diff,GFP autofluor
Cc1cccc(NC(=O)c2ccc(NS(=O)(=O)c3cccc4cccnc34)cc2)c1,-1.3,3.9,i,x,i,0.3
COC(=O)C1C(=O)N(S(=O)(=O)c2ccc([N+](=O)[O-])cc2)c2ccccc21 (stereo not given),0.2,x,i,x,x,x
Cn1c(=O)oc2cc(NC(=O)CCl)ccc21,5.9,-2.6,i,x,i,0.5
CCOC(=O)c1oc2ccc(CNC3CCCCC3)c(Cl)c2c1C,-6.1,6.4,+,-11.5,i,0.0
OC(c1ccc(F)c(F)c1)c1nc(-c2cc(F)cc(F)c2)cs1 (stereo not given),2.2,x,i,x,x,x
COc1ccc(NC(=O)N2CCN(CCC#N)CC2)cc1,2.8,1.8,i,-5.7,i,0.5
Nc1c(Cl)cc2c(c1Oc1ccccc1)C(=O)c1ccccc1C2=O,7.0,5.5,+,11.5,i,0.0
Cc1cccc(Cn2c(=O)n(-c3ccc(CC(=O)NCc4ccco4)cc3)c(=O)c3sccc32)c1,-15.2,-6.3,i,3.0,i,0.2
O=C(O)Cc1sc(N/N=C\c2ccncc2)nc1-c1ccccc1,-7.8,-13.0,i,x,i,0.0
Cc1ccc(S(=O)(=O)N2CC3C(=O)CC(c4ccccc4)N(S(=O)(=O)c4ccc(C)cc4)C3CC2c2cccc(Cl)c2)cc1 (stereo not given),1.8,x,+,x,i,0.6
COc1ccc(-n2c(O)c(/C=N/NS(=O)(=O)c3ccc(C)cc3)c3ccccc3c2=O)cc1OC,11.2,4.1,u,-5.8,x,x
ON=C1c2ccccc2-c2ccccc21,4.6,-15.1,i,x,x,x
CCCN1CCc2c(sc(NC(=O)c3ccc(S(=O)(=O)N(C)c4ccccc4)cc3)c2C(=O)NC)C1,0.2,-1.0,+,x,i,1.0
COCOCCn1cc(CN2CCS(=O)(=O)N(Cc3ccc(-c4ccncc4)cc3)C(CC(C)C)C2=O)nn1 (stereo not given),-7.8,8.8,i,x,x,x
Cc1nc2ccccc2n1CC(O)COCC1CC=CCC1 (stereo not given),12.5,-0.4,+,-1.9,i,0.0
Cc1ccc(Cn2c(=O)n(Cc3ccco3)c(=O)c3ccccc32)cc1,-5.9,-1.0,i,-5.5,i,0.3
Cn1c(C(=O)NCCN2CCOCC2)cc2c(=O)n(C)c3ccccc3c21,3.3,-6.9,i,5.8,i,3.6
COc1cccc(C(NC(C)=O)c2nc(-c3cccc(O)c3)cs2)c1 (stereo not given),-5.3,x,i,x,x,x
COC(=O)C1=CN(c2ccc(OC)cc2OC)C(N)=C(C#N)C1c1cccc([N+](=O)[O-])c1 (stereo not given),-4.2,x,x,x,x,x
CCOC(=O)SC1=N/C(=C\c2ccc(N(C)C)cc2)C(=O)S1,0.3,4.0,i,1.5,i,0.6
COc1cc(/C=C2\SC(=S)N(CCC(=O)N3CCN(C)CC3)C2=O)cc(OC)c1OC,-6.8,-13.1,+,x,i,0.0
CCCCNc1c(-c2ccc(SC3CCCCC3)cc2)nc2ccccn12,5.6,0.2,i,x,x,x
CCNc1nc(-c2sc(NC(=O)C(C)(C)C)nc2C)c(-n2cc(-c3ccccc3)nn2)s1,-3.9,x,i,x,x,x
CCCCNC(=O)CCc1nc2cccnc2n1Cc1ccccc1,-5.6,-5.5,+,x,i,0.0
COc1ccc(-c2ccc([C@H]3[C@@H]4C=CCC[C@@]4(C)C(=O)N3Cc3ccccc3)c(F)c2)cc1,-18.5,-7.1,i,x,i,0.0
O=C(Nc1ccc(Oc2ccccc2)cc1)c1csc([C@H]2C[C@H](O)[C@@H](CO)O2)n1,-10.8,x,i,x,x,x
Cc1ccc(N(C)S(=O)(=O)c2cccc(C(=O)OCC(=O)N(C)Cc3ccccc3)c2)cc1,-4.4,-7.0,i,x,x,x
Cc1ccc(S(=O)(=O)N2CCC(=O)CC2c2ccccc2)cc1 (stereo not given),-7.4,-1.0,i,x,i,0.0
O=C1N=C(N2CCN(Cc3ccccc3)CC2)S/C1=C/c1cccs1,2.1,x,+,x,i,0.4
O=C(Nc1ccccc1O)c1ccc(NS(=O)(=O)c2cccc3cccnc23)cc1,-12.4,-6.1,i,-21.3,i,0.5

# Screening data from PubChem.
